A short description of assay [1]: ATG_TAL_CIS: Attagene CIS-FACTORIAL HepG2 Assay for human TAL Basal Promoter (AID 2282966).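 Note: background control endpoint measuring basal TAL promoter reporter mRNA not a specific factor.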 To be noted: HepG2 Attagene cis-factorial TAL promoter reporter; actives raise or lower the signal. The procedure, abridged:
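HepG2 cells were transiently transfected with promoter-driven multiplexed reporter units and dosed for 24 h. Reporter mRNA was measured by RT-PCR with capillary electrophoresis fluorescence; bidirectional fits used DMSO as baseline, serving as a background control.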

Assay [2] in a line: ATG_TGFb_CIS: Attagene CIS-FACTORIAL HepG2 Assay for human Transforming Growth Factor (TGF) (AID 2282967). To be noted: HepG2 Attagene CIS TGFb reporter, mRNA transcription; actives raise or lower the signal. Put shortly:
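Cells were dosed for 24 hours, after which total RNA was reverse-transcribed and reporter sequences amplified, labeled and sized by capillary electrophoresis. Activity was fitted in both directions against DMSO.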

A short description of assay [3]: ATG_VDRE_CIS: Attagene CIS-FACTORIAL HepG2 Assay for human Vitamin D Receptor Element (VDRE) (AID 2282968). The conditions noted are these: HepG2 VDRE cis-reporter transcription, actives raise or lower the signal. The procedure, abridged: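 Reporter mRNA induction, quantified by capillary electrophoresis of fluorescently labelled RT-PCR products, was read 24 h after dosing HepG2 cells carrying transiently transfected cis-regulated reporter units; gain or loss relative to DMSO.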

The target of assay [4] is Estrogen receptor (Homo sapiens) (UniProt P03372). Description: ATG_ERa_TRANS: Attagene TRANS-FACTORIAL HepG2 Assay for human Estrogen Receptor alpha (ERa) (AID 2282970; active = hit-call score of the fitted dose curve at least 0.9, where 1 is the maximum). To be noted: HepG2 Attagene TRANS ERa GAL4 reporter, mRNA. Put shortly:
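HepG2 cells transiently transfected with multiplexed GAL4-UAS reporter units; ERa activity read via exogenous chimeric NR-Gal4 protein. After 24 hour compound exposure, reporter mRNA measured by RT-PCR with 6-FAM labelling and capillary electrophoresis; gain-of-signal fitted relative to DMSO.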

Assay [5] deals with X-box-binding protein 1 (Homo sapiens) (UniProt P17861). Description: ATG_Xbp1_CIS: Attagene CIS-FACTORIAL HepG2 Assay for human X-box Binding Protein 1 (XBP1) (AID 2282972). The conditions noted are these: HepG2 XBP1 cis-element reporter, Attagene multiplex; actives raise or lower the signal. The procedure, abridged: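 After a 24-hour chemical exposure of HepG2 cells carrying cis-regulated reporters, reporter mRNA levels are assessed. Quantification uses RT-PCR, 6-FAM labelling and capillary electrophoresis. Gain- or loss-of-signal is fitted against DMSO.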
Chain of X-box-binding protein 1 (Homo sapiens) (P17861 whole entry, looked up): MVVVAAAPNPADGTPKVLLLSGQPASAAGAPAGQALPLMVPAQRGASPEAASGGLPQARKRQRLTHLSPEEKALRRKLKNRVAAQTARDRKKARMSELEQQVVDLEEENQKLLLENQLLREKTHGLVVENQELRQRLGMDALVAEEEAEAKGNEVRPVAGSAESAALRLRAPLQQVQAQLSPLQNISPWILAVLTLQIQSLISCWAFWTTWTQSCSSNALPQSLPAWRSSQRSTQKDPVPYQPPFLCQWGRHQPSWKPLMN

A short description of assay [6]: ATG_M_19_TRANS: Attagene TRANS-FACTORIAL HepG2 Assay for M19 Transcription Factor (Internal Marker) (AID 2282974; active = hit-call score of the fitted dose curve at least 0.9, where 1 is the maximum). The conditions noted are these: HepG2 Attagene TRANS-FACTORIAL M19 internal marker reporter. The procedure, abridged: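 Background-control readout: after 24 h chemical exposure of transfected HepG2 carrying GAL4-driven reporter units, RNA was reverse-transcribed, amplified, fluorescently labeled and sized by capillary electrophoresis; gain-of-signal fit against DMSO.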

Assay [7] can be described thus: ATG_GAL4_TRANS: Attagene TRANS-FACTORIAL HepG2 Assay for GAL4 (Internal Marker) (AID 2282976; active = hit-call score of the fitted dose curve at least 0.9, where 1 is the maximum). The conditions noted are these: HepG2 Attagene TRANS GAL4 internal marker reporter. Put shortly: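 HepG2 cells transiently transfected with multiplexed GAL4-UAS reporter constructs were dosed for 24 h. Reporter mRNA was measured by RT-PCR, 6-FAM primer extension, HpaI digestion and capillary electrophoresis, and gain of signal was fitted relative to DMSO.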

The target in assay [8] is Oxysterols receptor LXR-beta (Homo sapiens) (UniProt P55055). Briefly: ATG_LXRb_TRANS: Attagene TRANS-FACTORIAL HepG2 Assay for human Liver X Receptor beta (LXRb) (AID 2282981; active = hit-call score of the fitted dose curve at least 0.9, where 1 is the maximum). To be noted: HepG2 Attagene TRANS GAL4-LXRb reporter, mRNA. The procedure, abridged:
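Transient transfection HepG2 (multiplexed RTUs, GAL4-UAS); NR-Gal4 chimera; 24 h exposure; RNA → RT-PCR → 6-FAM primer extension → HpaI → CE; increase vs DMSO.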

The target in assay [9] is Hepatocyte nuclear factor 4-alpha (Homo sapiens) (UniProt P41235). Description: ATG_HNF4a_TRANS: Attagene TRANS-FACTORIAL HepG2 Assay for human Hepatocyte Nuclear Factor 4 alpha (HNF4a) (AID 2282982; active = hit-call score of the fitted dose curve at least 0.9, where 1 is the maximum). The conditions noted are these: HepG2 HNF4a transactivation reporter, mRNA readout. The procedure, abridged:
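Readout is fluorescent reporter-transcript fragments resolved by capillary electrophoresis after RT-PCR from HepG2 cells dosed for 24 h. Cells carried transfected GAL4-UAS reporter constructs measuring exogenous NR-GAL4 chimera activity; DMSO served as baseline.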

Assay [10] in a line: ATG_M_32_TRANS: Attagene TRANS-FACTORIAL HepG2 Assay for M32 Transcription Factor (Internal Marker) (AID 2282984; active = hit-call score of the fitted dose curve at least 0.9, where 1 is the maximum). The conditions noted are these: HepG2 Attagene TRANS M32 internal marker reporter. Put shortly: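 Measures reporter mRNA induction in human HepG2 liver cells after 24 h chemical treatment. Transcripts from transiently transfected GAL4-UAS reporter units are amplified, fluorescently labelled and sized by capillary electrophoresis; gain of signal relative to DMSO.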

In assay [11] the target is Transcriptional activator Myb (Homo sapiens) (UniProt P10242). Briefly: ATG_Myb_CIS: Attagene CIS-FACTORIAL HepG2 Assay for human Myeloblastosis (Myb) Proto-Oncogene Transcription Factor (AID 2282986). To be noted: HepG2 Attagene CIS-FACTORIAL Myb reporter transcription; actives raise or lower the signal. The procedure, abridged:
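Reporter mRNA is quantified by RT-PCR and capillary electrophoresis 24 h after dosing HepG2 cells transfected with cis-regulated reporter units, which track endogenous transcription factor activity. Gain and loss of signal are fitted versus DMSO baseline.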

Assay [12] addresses Nuclear respiratory factor 1 (Homo sapiens) (UniProt Q16656). Description: ATG_NRF1_CIS: Attagene CIS-FACTORIAL HepG2 Assay for human Nuclear Respiratory Factor 1 (NRF1) Orphan Gene (AID 2282987). The conditions noted are these: HepG2 NRF1 cis-element reporter, Attagene multiplex; actives raise or lower the signal. The procedure, abridged:
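Endogenous NRF1-driven reporter transcription in transfected HepG2 cells after 24 h treatment. Readout: RT-PCR products, 6-FAM labelled and resolved by capillary electrophoresis; changes fitted both directions relative to DMSO.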

In assay [13] the target is Glucocorticoid receptor (Homo sapiens) (UniProt P04150). Briefly: ATG_GR_TRANS: Attagene TRANS-FACTORIAL HepG2 Assay for human Glucocorticoid Receptor (GR) (AID 2282978; active = hit-call score of the fitted dose curve at least 0.9, where 1 is the maximum;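 note: activators score as hits since higher reporter transcript over DMSO is fitted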). To be noted: HepG2 Attagene TRANS GR reporter, mRNA transcription. Put shortly: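 Readout is reporter transcript from a chimeric GR-Gal4 acting on GAL4-UAS in transfected human HepG2 liver cells after 24 h exposure, quantified by RT-PCR and capillary electrophoresis. Activation fitted upward against DMSO.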
Chain of Glucocorticoid receptor (Homo sapiens) (P04150 whole entry, looked up, the tested form may be a part): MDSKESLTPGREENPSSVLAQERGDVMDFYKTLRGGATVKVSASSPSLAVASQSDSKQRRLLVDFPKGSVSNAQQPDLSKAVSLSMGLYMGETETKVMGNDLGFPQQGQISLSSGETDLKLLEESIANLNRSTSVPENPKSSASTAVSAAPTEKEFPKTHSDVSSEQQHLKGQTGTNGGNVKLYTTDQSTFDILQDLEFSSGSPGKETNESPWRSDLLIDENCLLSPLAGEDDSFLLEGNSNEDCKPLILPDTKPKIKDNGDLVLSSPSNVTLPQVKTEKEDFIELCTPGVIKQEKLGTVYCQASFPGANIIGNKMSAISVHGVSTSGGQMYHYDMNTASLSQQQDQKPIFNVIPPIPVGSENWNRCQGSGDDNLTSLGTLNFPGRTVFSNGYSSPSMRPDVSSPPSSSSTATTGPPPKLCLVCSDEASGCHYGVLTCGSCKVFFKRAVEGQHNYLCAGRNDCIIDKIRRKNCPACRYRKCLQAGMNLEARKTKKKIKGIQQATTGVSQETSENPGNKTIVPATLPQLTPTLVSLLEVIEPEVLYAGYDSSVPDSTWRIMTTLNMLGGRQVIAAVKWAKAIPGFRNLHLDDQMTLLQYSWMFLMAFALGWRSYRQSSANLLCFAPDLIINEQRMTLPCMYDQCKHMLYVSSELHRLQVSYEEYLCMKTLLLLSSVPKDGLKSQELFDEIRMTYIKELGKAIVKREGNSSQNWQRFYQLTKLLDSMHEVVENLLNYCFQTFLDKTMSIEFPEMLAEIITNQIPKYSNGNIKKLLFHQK

The target of assay [14] is Bile acid receptor (Homo sapiens) (UniProt Q96RI1). Briefly: ATG_FXR_TRANS: Attagene TRANS-FACTORIAL HepG2 Assay for Farnesoid X Receptor (FXR) (AID 2282979; active = hit-call score of the fitted dose curve at least 0.9, where 1 is the maximum;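 note: hits raise reporter mRNA above DMSO so AC50 marks FXR activation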). The conditions noted are these: HepG2 Attagene TRANS FXR-GAL4 reporter transcription. The procedure, abridged: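 HepG2 cells transiently transfected with reporter constructs in which a chimeric FXR-GAL4 protein drives a GAL4-UAS reporter; 24 h compound exposure. Reporter mRNA measured by RT-PCR, FAM labelling, HpaI digestion and capillary electrophoresis; gain-of-signal versus DMSO.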
Chain of Bile acid receptor (Homo sapiens) (Q96RI1 whole entry, looked up, the tested form may be a part): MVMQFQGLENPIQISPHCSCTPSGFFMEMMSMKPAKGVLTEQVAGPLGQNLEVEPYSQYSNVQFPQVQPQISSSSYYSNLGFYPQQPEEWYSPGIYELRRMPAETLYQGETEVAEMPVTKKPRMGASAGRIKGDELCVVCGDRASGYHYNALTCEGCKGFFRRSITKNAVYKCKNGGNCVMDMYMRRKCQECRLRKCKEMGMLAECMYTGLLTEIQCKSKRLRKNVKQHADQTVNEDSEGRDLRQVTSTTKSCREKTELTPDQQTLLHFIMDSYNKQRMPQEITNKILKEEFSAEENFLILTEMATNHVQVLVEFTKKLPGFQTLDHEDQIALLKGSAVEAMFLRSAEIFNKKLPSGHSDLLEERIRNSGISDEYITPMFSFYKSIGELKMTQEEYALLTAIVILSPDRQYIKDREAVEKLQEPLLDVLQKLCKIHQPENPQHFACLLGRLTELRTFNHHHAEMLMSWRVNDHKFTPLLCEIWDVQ

Assay [15] deals with Oxysterols receptor LXR-alpha (Homo sapiens) (UniProt Q13133). Description: ATG_LXRa_TRANS: Attagene TRANS-FACTORIAL HepG2 Assay for human Liver X Receptor alpha (LXRa) (AID 2282980; active = hit-call score of the fitted dose curve at least 0.9, where 1 is the maximum). To be noted: HepG2 Attagene TRANS reporter, LXRa transactivation. The procedure, abridged:
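HepG2 cells were transiently transfected with multiplexed reporter units driven by chimeric LXRa–GAL4 fusion proteins, then dosed for 24 h. Reporter mRNA was quantified by RT-PCR, fluorescent labelling and capillary electrophoresis; gain of signal fitted against DMSO baseline.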

Assay [16] deals with Nuclear receptor subfamily 4 group A member 2 (Homo sapiens) (UniProt P43354). Description: ATG_NURR1_TRANS: Attagene TRANS-FACTORIAL HepG2 Assay for human Nuclear Receptor Related Protein 1 (NURR1) (AID 2282985; active = hit-call score of the fitted dose curve at least 0.9, where 1 is the maximum). To be noted: HepG2 Attagene TRANS reporter, mRNA readout. Put shortly:
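Transient transfection of HepG2, human liver cells, with multiple GAL4-UAS reporter transcription units. Cells dosed 24 h, RNA isolated, reverse-transcribed, PCR-amplified, FAM-labelled, HpaI-digested, sized by capillary electrophoresis. DMSO served as negative control.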

Assay [17] has as its target Nuclear receptor subfamily 1 group I member 3 (Homo sapiens) (UniProt Q14994). Description: ATG_CAR_TRANS: Attagene TRANS-FACTORIAL HepG2 Assay for human Constitutive Androstane Receptor (CAR) (AID 2282969; active = hit-call score of the fitted dose curve at least 0.9, where 1 is the maximum;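 note: activators raise reporter mRNA above DMSO so AC50 marks induction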). To be noted: HepG2 Attagene TRANS-FACTORIAL CAR reporter. The procedure, abridged:
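Readout is reporter mRNA induction, quantified by fluorescent primer extension and capillary electrophoresis after RT-PCR. Cells were HepG2 transiently carrying chimeric NR-Gal4 constructs with GAL4-UAS reporters, treated for 24 h; activity scored upward from DMSO.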

Assay [18] deals with Steroid hormone receptor ERR1 (Homo sapiens) (UniProt P11474). Description: ATG_ERRa_TRANS: Attagene TRANS-FACTORIAL HepG2 Assay for human Estrogen-Related Receptor alpha (ERRa) (AID 2282971; active = hit-call score of the fitted dose curve at least 0.9, where 1 is the maximum). To be noted: HepG2 Attagene TRANS reporter, ERRa transactivation. The procedure, abridged:
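HepG2 cells transiently transfected with multiplexed GAL4-UAS reporter units reading chimeric ERRa-Gal4 activity; 24 h compound exposure. Reporter mRNA measured by RT-PCR, 6-FAM labelling, HpaI digest and capillary electrophoresis; gain of signal fitted versus DMSO baseline.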

Assay [19] has as its target Estrogen-related receptor gamma (Homo sapiens) (UniProt P62508). Briefly: ATG_ERRg_TRANS: Attagene TRANS-FACTORIAL HepG2 Assay for human Estrogen-Related Receptor gamma (ERRg) (AID 2282977; active = hit-call score of the fitted dose curve at least 0.9, where 1 is the maximum;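 note: hits increase reporter signal over DMSO so potencies reflect activators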). To be noted: HepG2 Attagene TRANS reporter, ERRg transactivation. The procedure, abridged: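 Transfect HepG2 with multiple GAL4-UAS reporter transcription units; dose chemicals 24 h; isolate RNA, reverse-transcribe with oligo(dT), PCR-amplify, label with 6-FAM, digest with HpaI; size fragments by capillary electrophoresis. DMSO serves as negative control.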

A short description of assay [20]: ATG_M_06_TRANS: Attagene TRANS-FACTORIAL HepG2 Assay for M06 Transcription Factor (Internal Marker) (AID 2282983; active = hit-call score of the fitted dose curve at least 0.9, where 1 is the maximum;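 note: reporter transcript level by RT-PCR then capillary electrophoresis fluorescence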). To be noted: HepG2 Attagene TRANS M06 internal marker reporter. The procedure, abridged:
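HepG2 cells transiently transfected with multiplexed GAL4-UAS reporter transcription units; after 24 h compound exposure, reporter mRNA measured by RT-PCR, FAM-labelled primer extension, HpaI digestion and capillary electrophoresis. Gain-of-signal fitted versus DMSO baseline; background control readout.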

Records with an inconclusive call do not appear. Some compounds were tested as several samples or in several runs, with calls that do not always agree. Activity calls are given as the source filed them. Rule for the calls, unless noted: active = hit-call score of the fitted dose curve at least 0.9, where 1 is the maximum; inactive = score below 0.9.

Chain of Nuclear respiratory factor 1 (Homo sapiens) (Q16656 whole entry, looked up): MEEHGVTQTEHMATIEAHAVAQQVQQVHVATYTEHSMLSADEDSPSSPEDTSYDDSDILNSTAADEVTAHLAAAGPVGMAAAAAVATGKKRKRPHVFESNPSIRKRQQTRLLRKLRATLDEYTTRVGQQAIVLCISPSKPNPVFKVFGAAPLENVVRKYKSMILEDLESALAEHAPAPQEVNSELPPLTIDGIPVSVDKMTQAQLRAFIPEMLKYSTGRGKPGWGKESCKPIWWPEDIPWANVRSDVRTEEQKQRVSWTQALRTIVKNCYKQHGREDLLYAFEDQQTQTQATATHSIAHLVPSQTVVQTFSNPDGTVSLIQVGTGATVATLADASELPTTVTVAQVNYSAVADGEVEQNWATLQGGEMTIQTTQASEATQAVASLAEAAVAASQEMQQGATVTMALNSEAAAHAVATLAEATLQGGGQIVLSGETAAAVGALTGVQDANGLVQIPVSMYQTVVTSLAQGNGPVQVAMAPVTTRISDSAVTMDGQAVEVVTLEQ
Chain of Oxysterols receptor LXR-alpha (Homo sapiens) (Q13133 whole entry, looked up, the tested form may be a part): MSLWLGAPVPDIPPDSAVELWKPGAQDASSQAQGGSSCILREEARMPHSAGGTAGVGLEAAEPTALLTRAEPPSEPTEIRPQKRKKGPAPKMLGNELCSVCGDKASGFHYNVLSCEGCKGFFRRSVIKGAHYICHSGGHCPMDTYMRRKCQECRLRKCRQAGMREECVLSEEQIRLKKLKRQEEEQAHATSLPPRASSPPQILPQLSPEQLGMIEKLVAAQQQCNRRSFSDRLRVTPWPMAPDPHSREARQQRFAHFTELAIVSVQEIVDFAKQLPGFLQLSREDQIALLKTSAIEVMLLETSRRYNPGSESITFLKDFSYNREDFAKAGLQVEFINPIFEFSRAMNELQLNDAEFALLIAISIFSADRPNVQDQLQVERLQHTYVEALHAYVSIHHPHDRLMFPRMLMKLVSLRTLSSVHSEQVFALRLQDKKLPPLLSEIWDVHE
Chain of Nuclear receptor subfamily 4 group A member 2 (Homo sapiens) (P43354 whole entry, looked up, the tested form may be a part): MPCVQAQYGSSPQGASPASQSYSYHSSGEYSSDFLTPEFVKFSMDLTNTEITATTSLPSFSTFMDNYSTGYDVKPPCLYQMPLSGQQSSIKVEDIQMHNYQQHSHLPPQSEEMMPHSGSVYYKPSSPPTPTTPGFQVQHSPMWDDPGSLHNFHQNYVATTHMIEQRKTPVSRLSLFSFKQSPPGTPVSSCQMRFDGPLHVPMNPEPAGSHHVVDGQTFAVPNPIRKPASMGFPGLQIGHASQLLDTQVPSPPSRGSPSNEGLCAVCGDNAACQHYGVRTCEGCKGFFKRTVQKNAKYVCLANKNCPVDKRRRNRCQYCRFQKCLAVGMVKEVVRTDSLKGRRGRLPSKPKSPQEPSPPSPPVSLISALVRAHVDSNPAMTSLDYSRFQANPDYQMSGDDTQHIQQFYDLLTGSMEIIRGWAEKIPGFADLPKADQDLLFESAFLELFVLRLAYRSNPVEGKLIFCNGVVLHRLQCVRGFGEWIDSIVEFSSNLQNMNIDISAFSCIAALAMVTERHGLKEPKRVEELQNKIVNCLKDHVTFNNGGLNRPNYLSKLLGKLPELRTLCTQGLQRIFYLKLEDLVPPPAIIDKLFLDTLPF
Chain of Transcriptional activator Myb (Homo sapiens) (P10242 whole entry, looked up): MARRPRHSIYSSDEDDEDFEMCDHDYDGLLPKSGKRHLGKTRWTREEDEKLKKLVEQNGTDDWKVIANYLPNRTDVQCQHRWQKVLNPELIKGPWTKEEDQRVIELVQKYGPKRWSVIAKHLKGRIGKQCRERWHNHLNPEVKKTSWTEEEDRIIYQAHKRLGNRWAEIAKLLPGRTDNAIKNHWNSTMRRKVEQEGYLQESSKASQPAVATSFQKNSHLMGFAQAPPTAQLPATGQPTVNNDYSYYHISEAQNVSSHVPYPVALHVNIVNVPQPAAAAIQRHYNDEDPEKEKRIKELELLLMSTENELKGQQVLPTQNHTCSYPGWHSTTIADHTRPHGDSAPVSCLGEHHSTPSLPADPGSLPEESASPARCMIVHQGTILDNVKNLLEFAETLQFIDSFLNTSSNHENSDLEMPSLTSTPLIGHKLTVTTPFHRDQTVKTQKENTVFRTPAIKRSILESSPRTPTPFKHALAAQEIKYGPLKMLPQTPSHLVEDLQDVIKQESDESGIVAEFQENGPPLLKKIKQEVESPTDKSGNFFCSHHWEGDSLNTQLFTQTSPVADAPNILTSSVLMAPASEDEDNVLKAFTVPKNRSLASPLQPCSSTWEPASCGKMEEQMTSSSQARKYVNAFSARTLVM
Chain of Estrogen receptor (Homo sapiens) (P03372 whole entry, looked up, the tested form may be a part): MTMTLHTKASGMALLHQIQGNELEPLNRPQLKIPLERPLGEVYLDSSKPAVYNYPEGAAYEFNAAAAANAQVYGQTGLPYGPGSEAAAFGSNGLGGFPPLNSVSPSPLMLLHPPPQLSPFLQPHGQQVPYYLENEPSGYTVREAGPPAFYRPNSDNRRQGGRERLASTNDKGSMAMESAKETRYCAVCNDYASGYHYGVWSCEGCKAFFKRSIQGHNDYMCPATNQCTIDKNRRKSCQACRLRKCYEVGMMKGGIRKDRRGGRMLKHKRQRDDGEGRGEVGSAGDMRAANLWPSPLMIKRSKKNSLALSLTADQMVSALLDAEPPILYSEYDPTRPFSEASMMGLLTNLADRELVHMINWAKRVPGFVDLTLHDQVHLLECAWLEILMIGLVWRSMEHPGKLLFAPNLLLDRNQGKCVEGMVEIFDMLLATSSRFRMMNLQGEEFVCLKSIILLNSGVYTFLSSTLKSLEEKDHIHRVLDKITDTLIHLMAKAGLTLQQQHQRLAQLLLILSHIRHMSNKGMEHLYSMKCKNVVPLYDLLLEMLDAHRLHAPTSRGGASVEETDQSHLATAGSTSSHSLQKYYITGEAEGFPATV
Chain of Hepatocyte nuclear factor 4-alpha (Homo sapiens) (P41235 whole entry, looked up, the tested form may be a part): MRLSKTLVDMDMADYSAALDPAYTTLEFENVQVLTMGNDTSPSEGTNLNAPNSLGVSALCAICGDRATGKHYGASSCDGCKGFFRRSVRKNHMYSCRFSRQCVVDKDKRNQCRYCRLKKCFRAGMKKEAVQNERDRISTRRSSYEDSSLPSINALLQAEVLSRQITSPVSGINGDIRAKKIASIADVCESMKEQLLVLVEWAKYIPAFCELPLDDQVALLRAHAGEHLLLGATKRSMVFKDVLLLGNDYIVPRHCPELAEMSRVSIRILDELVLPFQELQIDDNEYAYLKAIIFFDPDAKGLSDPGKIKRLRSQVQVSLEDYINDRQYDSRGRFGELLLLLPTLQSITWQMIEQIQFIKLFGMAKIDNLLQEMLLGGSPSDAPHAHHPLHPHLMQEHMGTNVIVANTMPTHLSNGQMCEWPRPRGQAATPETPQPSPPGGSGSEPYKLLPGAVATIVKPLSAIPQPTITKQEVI

Regarding `OCCO`, the call in assay [1], in assay [2], in [3], in assay [4], in assay [5] and in [6] was inactive. In addition, the result in assay [7], in assay [8], in assay [9], in [10], in assay [11] and in assay [12] was inactive.

`COc1ccc2cc(S(=O)(=O)N[C@H](CC(=O)N[C@H](Cc3ccc(CN4[C@H](C)CCC[C@@H]4C)cc3)C(=O)N(C)C(C)C)c3ccc4c(c3)OCO4)ccc2c1`: the call in [1], in assay [2], in [3], in [6], in assay [7] and in [13] was inactive. The outcome in [14], in assay [15], in assay [9], in assay [16], in assay [11] and in assay [12] was inactive. For the same compound, the AC50 in assay [4] and in assay [5] was 11 µM (active) in each case.

`CCCCCCCCOc1ccc(C(=O)c2ccccc2)c(O)c1`: the compound was classed as inactive in [1], in [2], in [3], in [17], in [4] and in [18]. The result in assay [5], in [6], in assay [19], in assay [14], in assay [10] and in [16] was inactive. Also, the compound was classed as inactive in [11] and in assay [12].

As for `O=C1CCC(C2CCCCC2)CC1`, the result in assay [1], in assay [2], in assay [3], in assay [17], in assay [5] and in assay [6] was inactive. Further, the compound was classed as inactive in assay [7], in assay [19], in assay [13], in [14], in [15] and in assay [20]. For the same compound, the call in [10], in [16], in assay [11] and in assay [12] was inactive. For the same compound, the half-maximal activity concentration (AC50) in assay [3] is 86.8 µM (active); in assay [11], 147 µM (active).

The values above are taken from PubChem BioAssay (EPA / NIEHS).
